Tests used:
Assay in all cases: DAPPL (digital affinity profiling via proximity ligation, sequencing); 10 mM Tris-HCl pH 7.5, 50 mM NaCl, 1 mM DTT, 4% glycerol, room temperature, 30 min; GST-TFs on glutathione beads, 16-mer random dsDNA library, 0.1% formaldehyde crosslink after washing; high values mean tight binding
Conditions in all cases: protein: recombinant; tags: N-terminal GST; dsDNA, one strand shown
FLI1 = target: T1, FLI1 (Homo sapiens, UniProt Q01543 1-452)
T1 sequence: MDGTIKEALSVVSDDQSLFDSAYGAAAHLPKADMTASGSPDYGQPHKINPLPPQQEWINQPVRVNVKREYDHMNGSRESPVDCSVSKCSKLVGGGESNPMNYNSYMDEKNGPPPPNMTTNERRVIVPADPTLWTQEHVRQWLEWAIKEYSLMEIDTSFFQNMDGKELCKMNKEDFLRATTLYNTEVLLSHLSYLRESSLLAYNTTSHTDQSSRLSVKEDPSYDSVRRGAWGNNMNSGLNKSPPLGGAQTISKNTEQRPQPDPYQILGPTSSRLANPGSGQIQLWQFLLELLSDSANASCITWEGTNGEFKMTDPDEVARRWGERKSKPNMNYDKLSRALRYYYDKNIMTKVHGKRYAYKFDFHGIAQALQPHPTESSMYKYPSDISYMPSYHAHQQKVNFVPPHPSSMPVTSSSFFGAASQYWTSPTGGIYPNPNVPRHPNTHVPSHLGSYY
Summary of the method: (§1)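 Pools were built from human transcription factors expressed in yeast as GST fusions, captured on glutathione beads and DNA-barcoded, along with a tag-only sample. Incubation with 200 nmole of a 16-mer random double-stranded DNA library lasted 30 min at room temperature in Tris/NaCl/DTT/glycerol buffer, and was followed by washing, 0.1% formaldehyde crosslinking, proximity ligation, PCR amplification and Illumina NextSeq500 sequencing. Binding signal is the quotient of each hexamer's read frequency for a factor and its frequency for the tag-only sample.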

ELK1 = target: T2, ELK1 (Homo sapiens, UniProt P19419 1-428)
T2 sequence: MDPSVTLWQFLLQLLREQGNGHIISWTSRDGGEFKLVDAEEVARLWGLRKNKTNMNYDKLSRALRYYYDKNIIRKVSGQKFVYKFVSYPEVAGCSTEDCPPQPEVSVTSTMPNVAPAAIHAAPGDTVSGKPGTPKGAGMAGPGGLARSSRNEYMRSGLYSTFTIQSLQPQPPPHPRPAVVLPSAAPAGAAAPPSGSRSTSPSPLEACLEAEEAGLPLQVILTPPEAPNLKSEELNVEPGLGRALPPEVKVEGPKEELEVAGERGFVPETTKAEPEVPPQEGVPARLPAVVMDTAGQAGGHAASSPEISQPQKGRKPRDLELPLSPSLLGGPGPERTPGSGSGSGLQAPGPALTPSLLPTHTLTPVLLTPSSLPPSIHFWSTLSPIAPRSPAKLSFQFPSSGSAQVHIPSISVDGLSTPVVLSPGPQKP
Summary of the method: as §1

ERG = target: T3, ERG (Homo sapiens, UniProt P11308 1-479)
T3 sequence: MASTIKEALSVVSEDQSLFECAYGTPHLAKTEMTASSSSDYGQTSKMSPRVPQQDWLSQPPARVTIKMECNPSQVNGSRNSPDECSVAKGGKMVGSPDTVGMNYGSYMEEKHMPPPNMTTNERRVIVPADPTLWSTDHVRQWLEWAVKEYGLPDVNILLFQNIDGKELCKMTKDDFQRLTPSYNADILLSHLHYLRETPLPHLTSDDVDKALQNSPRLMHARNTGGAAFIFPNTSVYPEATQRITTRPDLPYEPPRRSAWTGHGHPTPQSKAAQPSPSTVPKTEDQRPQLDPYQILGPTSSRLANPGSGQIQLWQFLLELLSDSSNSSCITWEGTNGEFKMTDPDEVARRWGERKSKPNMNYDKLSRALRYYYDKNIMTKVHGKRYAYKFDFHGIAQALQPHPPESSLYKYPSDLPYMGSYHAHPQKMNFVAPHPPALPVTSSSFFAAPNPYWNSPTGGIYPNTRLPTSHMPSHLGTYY
Summary of the method: as §1

EHF = target: T4, EHF (Homo sapiens, UniProt Q9NZC4 1-300)
T4 sequence: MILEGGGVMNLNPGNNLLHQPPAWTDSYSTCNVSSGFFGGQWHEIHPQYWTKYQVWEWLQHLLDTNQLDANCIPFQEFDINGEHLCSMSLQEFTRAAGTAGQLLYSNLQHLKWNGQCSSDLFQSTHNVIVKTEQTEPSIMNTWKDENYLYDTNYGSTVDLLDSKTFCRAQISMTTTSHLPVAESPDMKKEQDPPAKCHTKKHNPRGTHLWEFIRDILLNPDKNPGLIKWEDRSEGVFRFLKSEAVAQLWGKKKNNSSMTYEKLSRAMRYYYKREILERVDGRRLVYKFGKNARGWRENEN
Summary of the method: as §1

SPI1 = SPI1 (Homo sapiens, UniProt P17947 1-270)
Summary of the method: as §1

SPIB = SPIB (Homo sapiens, UniProt Q01892 1-262)
SPIB, sequence (Q01892 whole entry): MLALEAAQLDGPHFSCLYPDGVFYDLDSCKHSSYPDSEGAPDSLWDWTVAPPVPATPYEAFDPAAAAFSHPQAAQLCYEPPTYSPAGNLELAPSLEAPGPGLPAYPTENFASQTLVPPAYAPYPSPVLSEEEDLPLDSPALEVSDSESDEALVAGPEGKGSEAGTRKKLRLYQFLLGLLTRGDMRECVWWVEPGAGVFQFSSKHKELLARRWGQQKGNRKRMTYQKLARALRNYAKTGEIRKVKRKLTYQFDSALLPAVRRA
Summary of the method: as §1

ELK3 = target: T5, ELK3 (Homo sapiens, UniProt P41970 1-407)
T5 sequence: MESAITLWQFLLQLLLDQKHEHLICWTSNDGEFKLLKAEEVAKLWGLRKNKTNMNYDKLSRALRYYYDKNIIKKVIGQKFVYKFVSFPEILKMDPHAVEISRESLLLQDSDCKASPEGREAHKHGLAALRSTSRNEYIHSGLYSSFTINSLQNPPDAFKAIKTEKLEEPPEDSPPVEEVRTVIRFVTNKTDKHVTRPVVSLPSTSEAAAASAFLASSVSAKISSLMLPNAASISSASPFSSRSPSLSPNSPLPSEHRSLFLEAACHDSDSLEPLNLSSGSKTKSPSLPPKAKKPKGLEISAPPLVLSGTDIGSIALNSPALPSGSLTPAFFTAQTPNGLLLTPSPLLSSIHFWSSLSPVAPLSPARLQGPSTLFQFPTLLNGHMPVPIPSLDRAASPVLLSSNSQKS
Summary of the method: as §1

ELF1 = ELF1 (Homo sapiens, UniProt P32519 1-619)
ELF1, sequence (P32519 whole entry): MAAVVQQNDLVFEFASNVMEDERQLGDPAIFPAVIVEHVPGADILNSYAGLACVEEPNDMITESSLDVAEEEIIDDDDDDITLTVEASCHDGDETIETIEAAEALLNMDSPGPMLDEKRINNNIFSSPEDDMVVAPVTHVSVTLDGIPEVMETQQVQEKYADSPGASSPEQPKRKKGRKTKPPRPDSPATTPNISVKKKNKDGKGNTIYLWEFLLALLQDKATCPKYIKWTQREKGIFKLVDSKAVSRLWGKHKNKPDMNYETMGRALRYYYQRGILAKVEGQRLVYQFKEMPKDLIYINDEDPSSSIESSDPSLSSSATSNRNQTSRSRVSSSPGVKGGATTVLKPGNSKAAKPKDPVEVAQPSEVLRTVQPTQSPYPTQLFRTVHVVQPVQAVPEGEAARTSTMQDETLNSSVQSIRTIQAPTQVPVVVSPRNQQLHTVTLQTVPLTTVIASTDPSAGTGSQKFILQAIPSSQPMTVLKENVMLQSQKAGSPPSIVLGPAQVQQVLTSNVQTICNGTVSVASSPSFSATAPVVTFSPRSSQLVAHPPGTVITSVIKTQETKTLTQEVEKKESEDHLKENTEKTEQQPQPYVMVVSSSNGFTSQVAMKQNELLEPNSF
Summary of the method: as §1

GABPA = target: T6, GABPA (Homo sapiens, UniProt Q06546 1-454)
T6 sequence: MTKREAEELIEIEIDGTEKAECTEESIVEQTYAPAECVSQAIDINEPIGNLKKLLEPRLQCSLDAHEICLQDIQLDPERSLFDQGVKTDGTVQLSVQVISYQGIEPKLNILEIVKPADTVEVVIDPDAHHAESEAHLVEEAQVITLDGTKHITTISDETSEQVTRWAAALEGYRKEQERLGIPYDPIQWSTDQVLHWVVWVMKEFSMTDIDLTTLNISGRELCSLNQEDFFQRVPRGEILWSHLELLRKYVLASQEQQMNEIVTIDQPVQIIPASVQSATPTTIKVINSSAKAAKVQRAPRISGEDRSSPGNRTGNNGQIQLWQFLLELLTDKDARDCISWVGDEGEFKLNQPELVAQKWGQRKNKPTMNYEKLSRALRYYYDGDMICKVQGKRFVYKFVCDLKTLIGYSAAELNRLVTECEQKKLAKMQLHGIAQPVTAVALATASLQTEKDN
Summary of the method: as §1

| Sequence | binding signal (FLI1) | binding signal (ELK1) | binding signal (ERG) | binding signal (EHF) | binding signal (SPI1) | binding signal (SPIB) | binding signal (ELK3) | binding signal (ELF1) | binding signal (GABPA) |
| --- | --- | --- | --- | --- | --- | --- | --- | --- | --- |
| AAATCG | 1.03 fold enrichment (6-mer frequency, TF over GST control) | 1.01 fold enrichment (6-mer frequency, TF over GST control) | 1.06 fold enrichment (6-mer frequency, TF over GST control) | 1.03 fold enrichment (6-mer frequency, TF over GST control) | 1.01 fold enrichment (6-mer frequency, TF over GST control) | 1.04 fold enrichment (6-mer frequency, TF over GST control) | 1.04 fold enrichment (6-mer frequency, TF over GST control) | – | – |
| CCTAGA | 1.04 fold enrichment (6-mer frequency, TF over GST control) | 1.01 fold enrichment (6-mer frequency, TF over GST control) | – | – | – | – | – | 1.02 fold enrichment (6-mer frequency, TF over GST control) | – |
| GTTATC | 1.12 fold enrichment (6-mer frequency, TF over GST control) | – | 1.1 fold enrichment (6-mer frequency, TF over GST control) | 1.12 fold enrichment (6-mer frequency, TF over GST control) | 1.03 fold enrichment (6-mer frequency, TF over GST control) | 1.02 fold enrichment (6-mer frequency, TF over GST control) | 1.22 fold enrichment (6-mer frequency, TF over GST control) | 1.09 fold enrichment (6-mer frequency, TF over GST control) | 1.07 fold enrichment (6-mer frequency, TF over GST control) |
| CATGTA | 1.15 fold enrichment (6-mer frequency, TF over GST control) | 1.06 fold enrichment (6-mer frequency, TF over GST control) | – | 1.04 fold enrichment (6-mer frequency, TF over GST control) | 1.02 fold enrichment (6-mer frequency, TF over GST control) | – | 1.13 fold enrichment (6-mer frequency, TF over GST control) | 1.11 fold enrichment (6-mer frequency, TF over GST control) | – |
| TTTAGT | 1.13 fold enrichment (6-mer frequency, TF over GST control) | – | – | – | 1.07 fold enrichment (6-mer frequency, TF over GST control) | 1.12 fold enrichment (6-mer frequency, TF over GST control) | 1.11 fold enrichment (6-mer frequency, TF over GST control) | 1.11 fold enrichment (6-mer frequency, TF over GST control) | 1.11 fold enrichment (6-mer frequency, TF over GST control) |
| ATCGTT | 1.08 fold enrichment (6-mer frequency, TF over GST control) | – | 1.02 fold enrichment (6-mer frequency, TF over GST control) | – | – | – | – | – | 1.01 fold enrichment (6-mer frequency, TF over GST control) |
| ACGATC | 1.05 fold enrichment (6-mer frequency, TF over GST control) | – | 1.03 fold enrichment (6-mer frequency, TF over GST control) | – | – | 1.08 fold enrichment (6-mer frequency, TF over GST control) | 1.1 fold enrichment (6-mer frequency, TF over GST control) | 1.09 fold enrichment (6-mer frequency, TF over GST control) | 1.17 fold enrichment (6-mer frequency, TF over GST control) |
| ATCAGC | 1.03 fold enrichment (6-mer frequency, TF over GST control) | 1.08 fold enrichment (6-mer frequency, TF over GST control) | – | 1.02 fold enrichment (6-mer frequency, TF over GST control) | – | 1.02 fold enrichment (6-mer frequency, TF over GST control) | 1.03 fold enrichment (6-mer frequency, TF over GST control) | 1.01 fold enrichment (6-mer frequency, TF over GST control) | – |
| TTGGCT | 1.15 fold enrichment (6-mer frequency, TF over GST control) | 1.07 fold enrichment (6-mer frequency, TF over GST control) | – | 1.12 fold enrichment (6-mer frequency, TF over GST control) | – | – | 1 fold enrichment (6-mer frequency, TF over GST control) | 1.13 fold enrichment (6-mer frequency, TF over GST control) | – |
| GGCTTA | 1.05 fold enrichment (6-mer frequency, TF over GST control) | – | 1.04 fold enrichment (6-mer frequency, TF over GST control) | 1.02 fold enrichment (6-mer frequency, TF over GST control) | 1.02 fold enrichment (6-mer frequency, TF over GST control) | – | 1.01 fold enrichment (6-mer frequency, TF over GST control) | 1.08 fold enrichment (6-mer frequency, TF over GST control) | 1.17 fold enrichment (6-mer frequency, TF over GST control) |

Reference: paper PMC7862700, “An all-to-all approach to the identification of sequence-specific readers for epigenetic DNA modifications on cytosine”
